The nature of assay [1]: qHTS assay to test for compound auto fluorescence at 590 nm (red) in HepG2 cells (AID 720674). Summed up:
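We screened compounds on adherent HepG2 cells, incubating them for an hour at 37 C in 5% CO2 before reading emission at 590 nm under 540 nm excitation; values reflect equivalence to Rose Bengal sodium fluorescence.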

Assay [2] can be described thus: qHTS assay to test for compound auto fluorescence at 535 nm (green) in HepG2 cells (AID 720675). On the technique in general: Quantitative high-throughput screening tests each substance at several concentrations.
Assay [3] can be described thus: qHTS assay to test for compound auto fluorescence at 460 nm (blue) in HEK293 cells (AID 720678). The method, boiled down: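 After cell attachment (4-5 hr, 37C), compounds were pinned onto HEK293 monolayers in 10% dialyzed FBS medium. The blue channel (405/460 nm) was read following overnight culture. Equivalency was calculated against triamterene.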
Assay [4] can be described thus: qHTS assay to test for compound auto fluorescence at 590 nm (red) in HEK293 cells (AID 720679). Summed up: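 Plates of HEK293 cells (10% dialyzed FBS) are treated with 23 nL compound or DMSO vehicle after a 4-5 hr attachment period, incubated overnight at 37C, and read for red fluorescence at 540/590nm.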
Assay [5] in a line: qHTS assay to test for compound auto fluorescence at 535 nm (green) in HEK293 cells (AID 720680).
Assay [6] can be described thus: qHTS assay to test for compound auto fluorescence at 460 nm (blue) in HEK293 cell free culture (AID 720681). Summed up:
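Blue fluorescence (Ex 405/Em 460 nm, triamterene-equivalent) was read immediately after pin transfer of compound or DMSO into medium (DMEM, 10% FBS) without cells.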

A short description of assay [7]: qHTS assay to test for compound auto fluorescence at 590 nm (red) in HEK293 cell free culture (AID 720683). The method, boiled down: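 Red-channel autofluorescence of compounds in culture medium (DMEM, 10% FBS), no cells, measured at 540/590 nm. Rose Bengal sodium is the reference fluorophore for equivalence.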
The nature of assay [8]: qHTS assay to test for compound auto fluorescence at 590 nm (red) in HepG2 cell free culture (AID 720684). Summed up:
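No cells present: MEM + 10% FBS only. Compound pinned in, red label read (540/590 nm). Activity = fluorescence equivalent to Rose Bengal sodium.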

A short description of assay [9]: qHTS assay to test for compound auto fluorescence at 460 nm (blue) in HepG2 cell free culture (AID 720685). The method, boiled down: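 Cell-free plates of MEM plus 10% FBS received 23 nL compound or DMSO vehicle; blue-channel (405/460 nm) intensity scored against triamterene as reference fluorophore.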
Assay [10] in a line: qHTS assay to test for compound auto fluorescence at 535 nm (green) in HepG2 cell free culture (AID 720686).
Assay [11] in a line: qHTS assay to test for compound auto fluorescence at 460 nm (blue) in HepG2 cells (AID 720687). The method, boiled down: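 Blue-channel autofluorescence (Ex/Em 405/460 nm, triamterene-equivalent) was measured after 1 hr compound exposure at 37 C, 5% CO2. Cells were HepG2, plated overnight at 37 C in MEM plus 10% FBS.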
The nature of assay [12]: qHTS assay for small molecules that induce genotoxicity in human embryonic kidney cells expressing luciferase-tagged ATAD5 (AID 651632). Note: nearly all actives have a fitted effect of over 15% in size. Note: potency is the fitted concentration of half-maximal effect. The method, boiled down: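 Quantitative HTS in HEK293T expressing luciferase-tagged ATAD5, whose levels rise upon DNA damage. Exposure ran 16 hr at 37C and 5% CO2, with luminescence read 30 min after Amplite addition at room temperature.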

Assay [13] can be described thus: qHTS assay for small molecules that induce genotoxicity in human embryonic kidney cells expressing luciferase-tagged ATAD5 - cell viability (AID 651634; calls by dose curve; note: nearly all actives have a fitted effect of over 25% in size). The method, boiled down: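 After 15.5 hr incubation with compound at 37C, 5% CO2, HEK293T ATAD5-luciferase cells received CellTiter-Fluor reagent; fluorescence intensity was quantified following 30 min at 37C.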

Assay [14] is described as follows: qHTS assay for small molecule disruptors of the mitochondrial membrane potential - cell viability (AID 720634; calls by dose curve;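 note: human HepG2 liver cancer cells; nearly all actives have a fitted effect of over 20% in size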). The method, boiled down: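 ATP-based luminescent viability readout (CellTiter-Glo, 30 min, room temperature) in HepG2 cells multiplexed with the m-MPI membrane potential dye; compound exposure lasted 1 hr at 37 C.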
Assay [15] in a line: qHTS assay for small molecule disruptors of the mitochondrial membrane potential (AID 720635). Note: potency is the fitted concentration of half-maximal effect. The method, boiled down: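 Mitochondrial membrane potential tracked with Mito-MPS dye, red aggregates (ex 540/em 590 nm) against green monomers (ex 490/em 535 nm). Compound treatment 1 hr at 37C, dye 30 min in HepG2.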
Assay [16] is described as follows: qHTS assay to test for compound auto fluorescence at 535 nm (green) in HEK293 cell free culture (AID 720682). Summed up: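 Using fluorescein as calibrant, autofluorescence was quantified at 485/535 nm in cell-free DMEM containing 10% FBS after pintool addition of compound or vehicle.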
Assay [17] deals with Glucocorticoid receptor (Homo sapiens) (UniProt P04150). Description: qHTS assay to identify small molecule agonists of the glucocorticoid receptor (GR) signaling pathway (AID 720691; active = well fitted activation curve with a large enough effect in the signal ratio in the repeat runs, not every such curve was filed as active; the % refers to the signal ratio). To be noted: GR-bla HeLa, beta-lactamase reporter ratio, 18 h; activation: at 62.4 µM (top of the series). Summed up: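 Cells: GR-bla HeLa, endogenous GR with stably integrated GRE-beta-lactamase reporter. Treatment 18 h, 37 C, compounds delivered in DMSO. Detection via LiveBLAzer B/G FRET substrate, 2 h RT, fluorescence intensity.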
Glucocorticoid receptor (Homo sapiens), sequence (P04150 whole entry, looked up): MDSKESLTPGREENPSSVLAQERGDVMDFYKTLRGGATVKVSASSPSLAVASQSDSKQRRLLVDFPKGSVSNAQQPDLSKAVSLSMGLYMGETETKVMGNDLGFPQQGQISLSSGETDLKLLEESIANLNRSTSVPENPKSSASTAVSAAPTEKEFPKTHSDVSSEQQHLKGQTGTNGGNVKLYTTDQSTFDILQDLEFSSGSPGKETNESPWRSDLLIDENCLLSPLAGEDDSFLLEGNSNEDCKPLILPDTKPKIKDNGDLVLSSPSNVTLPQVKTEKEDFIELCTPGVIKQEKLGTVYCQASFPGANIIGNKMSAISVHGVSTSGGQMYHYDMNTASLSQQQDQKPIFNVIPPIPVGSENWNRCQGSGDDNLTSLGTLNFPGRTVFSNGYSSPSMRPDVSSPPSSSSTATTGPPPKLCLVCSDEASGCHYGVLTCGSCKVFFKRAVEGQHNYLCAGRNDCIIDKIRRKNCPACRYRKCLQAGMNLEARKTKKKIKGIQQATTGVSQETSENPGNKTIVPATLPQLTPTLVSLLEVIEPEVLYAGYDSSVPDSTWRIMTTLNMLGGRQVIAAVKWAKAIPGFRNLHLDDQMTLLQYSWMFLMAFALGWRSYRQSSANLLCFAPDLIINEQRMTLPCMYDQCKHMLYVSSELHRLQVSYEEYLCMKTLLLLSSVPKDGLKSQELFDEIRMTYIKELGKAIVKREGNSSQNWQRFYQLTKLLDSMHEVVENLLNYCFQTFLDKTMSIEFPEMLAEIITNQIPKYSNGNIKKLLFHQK

Assay [18] has the same target. Description: qHTS assay to identify small molecule antagonists of the glucocorticoid receptor (GR) signaling pathway (AID 720692; active = well fitted inhibition curve with a large enough effect in the signal ratio in the repeat runs, not every such curve was filed as active; the % refers to the signal ratio). The method, boiled down:
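Quantitative HTS in antagonist format: HeLa cells expressing endogenous GR and a stably integrated GRE-bla reporter, stimulated with 5 nM dexamethasone (final) alongside test compounds for 18 h.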

Assay [19] in a line: qHTS assay for small molecule agonists of the p53 signaling pathway - cell viability (AID 651633; calls by dose curve; note: nearly all actives have a fitted effect of over 30% in size; note: potency is the fitted concentration of half-maximal effect). Summed up: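 Viability counter-read: CellTiter-Glo luminescence (30 min, room temperature) in the same p53RE-bla plates. These plates had been exposed to compounds for 16 h at 37 C.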

Each structure is given as a SMILES string. Values joined by “and” are separate entries in the source; they are usually repeats but may differ in a detail not shown here. Equal entries are not always repeated. Results filed as inconclusive are left out. Active and inactive are the calls of the source. Unless noted, calls come from the whole dose curve; as a rule, active = well fitted curve in the direction sought with a large enough effect in the repeat runs; inconclusive = weak or mixed curves; inactive = no such curve, though single readings can be large; an effect the other way counts as inactive or inconclusive.

As for `CC(=O)N(C)C`, the call in assay [1], in assay [4], in assay [5], in assay [7] and in assay [8] was inactive. Further, the Potency entry in assay [2], in assay [3], in [6], in assay [9], in assay [10] and in [11] was “inactive” in each case.
With `C(=C\c1ccncc1)/c1ccccc1`, the Potency in assay [12] is 23.7 µM (active); in [15], 3.76 µM (active) and 10.6 µM (active). In addition, the Potency entry in assay [13], in assay [14], in assay [2], in [3], in assay [6] and in [9] was “inactive” each time. Besides, the Potency entry in [10], in [11], in assay [17] and in assay [18] was “inactive” in each case. For the same compound, the compound was called inactive in assay [1], in [4], in assay [5], in assay [16] and in assay [7].
As to `N[C@H](CO)C(=O)O`, the Potency result in [12], in [19], in assay [14], in assay [2], in assay [3] and in assay [6] was “inactive” each time. The Potency result in assay [9], in assay [10], in [11] and in assay [17] was “inactive” in each case. Further, the outcome in assay [1], in [4], in assay [5], in [16], in assay [7] and in assay [8] was inactive.
On to `CCCCCCCC1CCC(=O)O1` (stereo unspecified), for which the outcome in assay [1], in [4], in [5], in assay [16], in assay [7] and in assay [8] was inactive. The Potency entry in [2], in assay [3], in assay [6], in assay [9], in [10] and in assay [11] was “inactive” each time.
As to `C=CCc1cc(S(=O)(=O)c2ccc(O)c(CC=C)c2)ccc1O`, the Potency entry in [12], in assay [13], in assay [14], in assay [2], in [3] and in [6] was “inactive” throughout. Besides, the Potency entry in assay [9], in assay [10], in assay [11] and in [17] was “inactive” each time. The Potency in [15] was 27.3 µM (active). Moreover, the result in [1], in assay [4], in assay [5], in assay [16], in assay [7] and in assay [8] was inactive.
In the case of `CC(O)(c1ccc(Cl)cc1)c1ccc(Cl)cc1`, the Potency entry in assay [12], in assay [13], in assay [2], in assay [3], in assay [6] and in [9] was “inactive” each time. Besides, the Potency entry in [11] and in assay [17] was “inactive” in each case. Also, in [15], the Potency is 27.3 µM (active). Besides, the compound was called inactive in [1], in [4], in assay [5], in [16], in [7] and in assay [8].
Regarding `CNCCC=C1c2ccccc2CCc2ccccc21`, the Potency result in assay [19], in [14], in assay [2], in [3], in assay [6] and in [9] was “inactive” each time. Besides, the Potency entry in assay [10], in assay [11] and in assay [18] was “inactive” throughout. Also, the call in assay [1], in [4], in assay [5], in [7] and in assay [8] was inactive.
With `CC1=C(/C=C/C(C)=C/C=C/C(C)=C\C(=O)O)C(C)(C)CCC1`, the Potency entry in assay [12], in [14], in assay [2], in [3], in assay [6] and in [9] was “inactive” each time. The Potency result in assay [10] and in [11] was “inactive” throughout. The Potency in assay [15] was 61.3 µM (active). In addition, the compound was called inactive in [1], in assay [4], in assay [5], in [7] and in assay [8].
Consider `CN[C@H]1CC[C@@H](c2ccc(Cl)c(Cl)c2)c2ccc(S(N)(=O)=O)cc21`, for which the Potency result in [12], in assay [14], in assay [2], in [3], in assay [6] and in [9] was “inactive” in each case. Besides, the Potency entry in [10] and in assay [11] was “inactive” each time. The Potency in [15] is 8.63 µM (active). In addition, the result in assay [1], in assay [4], in assay [5], in assay [16], in assay [7] and in assay [8] was inactive.
In the case of `CCN(CC)CC#CCOC(=O)C(O)(c1ccccc1)C1CCCCC1` (stereo unspecified), the Potency result in assay [13], in assay [2], in assay [3], in assay [6], in assay [9] and in [11] was “inactive” in each case. Besides, the Potency result in assay [17] and in assay [18] was “inactive” throughout. In addition, the compound was classed as inactive in assay [1], in assay [4], in assay [5], in [16], in assay [7] and in assay [8].
Turning to `CN1CCN(CCCN2c3ccccc3Sc3ccc(Cl)cc32)CC1`, the Potency result in assay [12], in assay [2], in assay [3], in assay [6], in [9] and in assay [10] was “inactive” in each case. In assay [11], the Potency result is “inactive”. Further, the Potency in assay [19] is 29.8 µM (active). Besides, the outcome in [1], in [4], in assay [5], in assay [16], in [7] and in assay [8] was inactive.
On to `c1ccc2cc3c4ccccc4c4ccccc4c3cc2c1`, for which the Potency entry in assay [12], in [19], in assay [13], in assay [2], in [3] and in assay [6] was “inactive” throughout. Besides, the Potency entry in assay [9], in assay [10] and in [11] was “inactive” throughout. The outcome in assay [1], in assay [4], in assay [5], in assay [16] and in assay [7] was inactive.
Turning to `CC(Cc1ccc(O)c(O)c1)C(C)Cc1ccc(O)c(O)c1` (stereo unspecified), the Potency entry in assay [12], in assay [13], in [14], in assay [2], in assay [3] and in assay [6] was “inactive” each time. For the same compound, the Potency result in assay [9], in [10] and in assay [11] was “inactive” throughout. Moreover, in assay [15], the Potency was 13.7 µM (active). The outcome in assay [1], in assay [4], in assay [5], in assay [16], in [7] and in assay [8] was inactive.
As to `COc1cccc(-c2ccc(/C=C\CN3CCCCCC3)cc2Cl)c1`, the Potency result in assay [12], in assay [13], in [14], in assay [3], in assay [6] and in [9] was “inactive” in each case. For the same compound, the Potency entry in assay [10] and in assay [11] was “inactive” in each case. Moreover, the result in assay [1], in [4], in [5], in assay [16], in assay [7] and in assay [8] was inactive.
In the case of `CN1CCN(CCCN2c3ccccc3Sc3ccc(C(F)(F)F)cc32)CC1`, the Potency result in [12], in assay [2], in [3], in assay [6], in [9] and in assay [10] was “inactive” in each case. Moreover, in [11], the Potency result was “inactive”. In [19], the Potency was 29.8 µM (active). The call in assay [1], in assay [4], in assay [5], in [7] and in assay [8] was inactive.

These data come from PubChem BioAssay (Tox21).
